Screening data from PubChem BioAssay.
This is a sample that favours compounds with a hit; in the whole collection about 4.2% have one here.
ssDAF-12 act: activates DAF-12 receptor from parasite S. stercoralis. HEK293 ssDAF-12/GRIP1 lit1-tk-luc reporter, luminescence; % of 3 µM dafachronic acid response. activation, % at 6.8 µM. 1% of 370,000 active;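 active = activation above the mean over all tested compounds plus 3 SD, cut at about 0.9% in these data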;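 also: 0% = DMSO-only wells and 100% = 3 µM delta7-dafachronic acid wells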
hgDAF-12 ag: activates the H. glycines DAF-12 receptor ligand-binding domain | AID 687014 | activation, % at 6.8 µM | HEK293 GAL4-hgDAF12 UAS-luciferase reporter, agonist luminescence; normalized to butyrate control | 1.8% of 370,000 active;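 active = activation above a cutoff set at the mean of all screened compounds plus 3 SD, cut at about 10% in these data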;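 also: 0% = DMSO wells and 100% = sodium butyrate wells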
hcDAF-12 act: activates DAF-12 receptor from parasite H. contortus. HEK293 hcDAF-12 lit1-tk-luc reporter, luminescence; 0% DMSO, 100% Δ7-dafachronic acid. activation, % at 6.8 µM. AID 652067. 1.4% of 370,000 active;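 active = activation above the mean of all tested compounds plus 3 SD, cut at about 5.5% in these data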;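 also: 100% = response to 3 µM Δ7-dafachronic acid high control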
DAX1 StAR inh: DAX1 (NR0B1) inhibition, primary screen; inhibition, % at 6.8 µM; HEK293T StAR-luciferase reporter, SF-1/DAX-1 repression relief; 1.1% of 370,000 active;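 active = inhibition above the mean over all tested compounds plus 3 SD, cut at about 3.6% in these data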;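 also: 0% = DAX-1 cells with DMSO and 100% = cells lacking DAX-1 with DMSO; higher inhibition means more luminescence from relief of DAX-1 repression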
SMARCA2 activ: activators of SMARCA2 function | activation, % at 9.1 µM | MG213 cells, MMTV-luciferase reporter, dexamethasone, overnight | AID 652017 | 1% of 370,000 active; in the data active = activation above about 7.8%;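 also: 0% = vehicle wells and 100% = reference activator wells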
SMARCA2 conf: confirmation of SMARCA2 (BRM) function activators. shares compounds with SMARCA2 activ. AID 652260. MG213 cells, MMTV-luciferase with dexamethasone, luminescence, overnight; MG213 cells expressing E1A, Rb sequestered; DMSO wells 0%, reference activator 100%. activation, % at 9.1 µM. 30% of 3,500 active;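 active = activation above its plate's cutoff, the mean activation of tested wells plus 3 SD, cut at about 7.9% in these data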
GAL4-VP16 Luc: activates GAL4-VP16 luciferase, flagging SMARCA2 activator hits; shares compounds with SMARCA2 activ; HEK293 GAL4-VP16 pG5luc reporter, luciferase luminescence; scaled: DMSO wells 0%, SAHA wells 100%; activation, % at 9.1 µM; 41% of 3,500 active;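 active = activation above the solvent-only control well mean plus 3 SD, averaged across control plates, cut at about 5.2% in these data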
The depositor's hits bear a star; . = no result given.

SMILES	ssDAF-12 act	hgDAF-12 ag	hcDAF-12 act	DAX1 StAR inh	SMARCA2 activ	SMARCA2 conf	GAL4-VP16 Luc
Cc1c(OC(C)C(=O)NC(Cc2c[nH]c3ccc(O)cc23)C(=O)O)ccc2c1oc(=O)c1ccccc12 (stereo unspecified)	-1	0	1	0	-1	.	.
Cc1ccc(CN[C@@H]2CC[C@@]34CCCN3C(=O)CCC[C@H]4C2)o1	-2	-2	-1	.	.	.	.
COc1ccccc1C(=O)Nc1cccc(SC)c1	0	9	3	-1	2	.	.
N#Cc1ccc(/C=C2\CCCCn3c2nc2cc(C(=O)O)ccc2c3=O)cc1	-1	1	0	1	-1	.	.
C/C(=N/NC(=O)c1ccccn1)c1c[nH]c2ccccc12	1	12*	6	2	16*	12*	4
Cc1cccc(-c2noc(CCc3ccccc3)n2)c1	-1	4	-2	1	11*	4	6.7*
O=C(Cc1ccccc1)NNC(=O)Nc1ccc(Cl)c(Cl)c1	-2	0	-2	0	-4	.	.
COc1ccc(-c2nnc(SCC(=O)Nc3cccc4ccccc34)n2Cc2ccco2)cc1	0	2	0	-2	1	.	.
COc1cc2c(cc1OC)C(CSc1ccccc1C(=O)O)=NC(C)(C)C2	-2	-3	-3	0	9.3*	9.4*	5.8*
CC(=O)C(Cl)C(=O)Nc1ccccc1 (stereo unspecified)	-2	1	-1	-2	8.5*	-14	0
O=C(CSc1nnc(-c2ccccn2)o1)Nc1ccccc1Cl	0	11*	2	2	8.0*	13*	12*
O=C(NC(=S)Nc1ccc([N+](=O)[O-])cc1O)C1CCCCC1	-1	-4	1	4	-2	.	.
Cc1n[nH]c(=S)n1/N=C/c1ccc(OCc2ccc(Cl)cc2Cl)cc1	0	4	2	0	13*	0	3
CCOC(=O)N1CCN(C(=O)C[C@@H]2C(=O)N(CCc3ccc(Cl)cc3)/C3=C/CCCCC[C@@]32C(=O)OCC)CC1	-1	-5	-3	-1	-3	.	.
O=C(CN1CCC(NC(=O)Nc2ccc(Cl)cc2)CC1)Nc1ccc2c(c1)OCCO2	-1	3	-3	0	-7	.	.
O=C(OCc1ccc(CSc2nnc(-c3cccc4ccccc34)o2)cc1)c1ccc(F)cc1	-2	0	0	.	.	.	.
CCOC(=O)N1CCN(C(=O)C[C@@H]2C[C@@]3(C(=O)OC)CCCCC=C3N(Cc3ccc(Cl)cc3Cl)C2=O)CC1	-1	-1	-1	-1	-2	.	.
CC(C)(C(=O)c1ccccc1)/[N+]([O-])=C/c1ccc(F)cc1	-1	4	-2	0	9.8*	-1	-1
C[C@@H]1CN([C@@H](C)CO)C(=O)CCCn2cc(nn2)CO[C@H]1CN(C)C(=O)Nc1ccc2c(c1)OCO2	-1	3	0	0	0	.	.
c1ccc2c(-c3nc4ccccc4[nH]3)cccc2c1	-1	5	-1	-4	3	.	.
O=C1c2ccccc2C(c2nnnn2Cc2ccccc2)N1CCc1ccc(O)cc1 (stereo unspecified)	-1	2	0	2	-3	.	.
C=CCc1ccc(OCCCCN2CCC(C)CC2)c(OC)c1	-1	2	-2	-1	12*	-6	3
CCCC(=O)O[C@]1(C(=O)COC(C)=O)CC[C@H]2[C@@H]3C[C@H](F)C4=CC(=O)C=C[C@]4(C)[C@@]3(F)[C@@H](O)C[C@@]21C	-1	-4	-1	0	11*	-3	2
Cc1ccc(O)c(NC(=O)c2cc(-c3cccs3)on2)c1	0	11*	2	1	13*	21*	6.8*
CC(=O)NCCC(=O)Nc1sc2c(c1-c1nc3ccccc3[nH]1)CCCC2	-1	1	0	-1	2	.	.
